This is an account of results in PubChem BioAssay.

The target of assay [1] is Albumin (Bos taurus) (UniProt P02769). Nature of the assay: bovine serum albumin binders on microarray, profiling panel, artefact control for SMM control protein annotation, biochemical, small-molecule microarray, Alexa647 label, 635/667 nm fluorescence (AID 1118).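 Note: score merges 667 nm emission intensity and signal-to-noise per printed compound spot.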 The note with it: BSA-A647 binding, fluorescence 635 nm, higher = more signal.
The nature of assay [2]: small-molecule microarray binders of probe aXIP, primary screen, biochemical, NeuroSMM set, 635/667 nm fluorescence (AID 1119).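 Note: probe is the protein aXip251-270 applied at 1 µg/mL to compound-printed slides; binding of probe to printed compounds measured as 667 nm fluorescence plus signal to noise.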 Conditions: higher = more signal, called active from +8 up or from −8 down.
Assay [3] can be described thus: small-molecule binders of probe aNOTCH3, primary screen, biochemical, small-molecule microarray, 635/667 nm fluorescence (AID 1120).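 Note: probe is a biotin-tagged antibody raised against NOTCH3 rather than NOTCH3 protein; score merges spot fluorescence near 667 nm with spot signal to noise.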 Conditions: higher = more signal.
A short description of assay [4]: small-molecule binders of probe aNOTCH2, primary screen, biochemical, small-molecule microarray, 635/667 nm fluorescence (AID 1121).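 Note: score merges feature fluorescence read at 667 nm with its signal to noise.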 Conditions: higher = more signal.
Assay [5] deals with Carbonic anhydrase 2 (Homo sapiens) (UniProt P00918). Kind of assay: CAII small-molecule binders, profiling panel, biochemical, small-molecule microarray, Alexa647-labelled CAII (AID 1122). Conditions: CAII-A647 binding fluorescence, higher = more signal.
Assay [6] is described as follows: COS7 lysate on small-molecule microarray, probe aHis, 635 nm (AID 1123).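 Note: z-score combines 667nm fluorescence intensity with signal-to-noise per printed compound spot.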 Conditions: COS7 cell lysate, fluorescence, higher = more signal.
The nature of assay [7]: compound binding in COS7 lysate, probe aLAP1, primary screen, cell lysate, small-molecule microarray (AID 1124).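 Note: lysate comes from COS7 cells expressing LAP1 and is applied at 0.3 µg/mL; score merges spot fluorescence near 667 nm with signal-to-noise over triplicate slides.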 The note with it: probe aLAP1, fluorescence, higher = more signal.
Assay [8] has as its system Sam68 (KHDRBS1). Kind of assay: Sam68 small-molecule binders, primary screen, biochemical, small-molecule microarray, 635 nm fluorescence (AID 1125).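 Note: score merges 667 nm channel intensity with signal to noise over triplicate slides.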 The note with it: small-molecule microarray binding, higher = more signal.
Assay [9] deals with Chordin-like protein 2 (CHRDL2). Kind of assay: CHRDL2 small-molecule binders, primary screen, biochemical, small-molecule microarray, 635 nm fluorescence (AID 1126).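 Note: printed compound slides probed with Chrdl2 protein at 4 µg/mL for 1 h at 4 C; score merges 667 nm emission intensity with signal to noise over three replicate slides.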 The note with it: small-molecule microarray binding, fluorescence 635 nm; higher = more signal.
For assay [10], the target named is Concanavalin-A (Canavalia ensiformis) (UniProt P02866). Nature of the assay: ConA small-molecule binders, primary screen, artefact control for SMM control protein annotation, biochemical, small-molecule microarray, Alexa647 label, 635 nm (AID 1127).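 Note: z combines 667 nm emission intensity with signal-to-noise across three replicate slides.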 The note with it: ConA-A647 binding fluorescence, higher = more signal.
Assay [11] in a line: anti-His antibody binders, primary screen, artefact control for SMM control protein annotation, biochemical, small-molecule microarray, 635 nm fluorescence (AID 1128).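 Note: score merges feature fluorescence with signal-to-noise for each printed compound spot.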 Conditions: anti-His Alexa647 antibody binding, higher = more signal.
Assay [12] relates to Human papillomavirus type 1a E7 protein (residues 1-88). Nature of the assay: HPV1a E7 small-molecule binders, primary screen, biochemical, small-molecule microarray, residues 1-88, 635 nm (AID 1129). The note with it: small-molecule microarray binding, fluorescence 635 nm; higher = more signal.
The target in assay [13] is Focal adhesion kinase 1 (Homo sapiens) (UniProt Q05397). Kind of assay: small-molecule microarray binders of FAK, primary screen, biochemical, 635/667 nm fluorescence, BSA, DTT (AID 1130).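 Note: composite of spot emission at 667 nm and signal to noise over triplicate slides.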 The note with it: PTK2 binding, 635 nm fluorescence, higher = more signal.
Assay [14] relates to Fibrinogen (Alexa647-labelled). Nature of the assay: fibrinogen binders on compound microarrays, profiling panel, artefact control for SMM control-protein annotation, biochemical, small-molecule microarray, 635/667 nm fluorescence (AID 1131).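 Note: z-score merges 667 nm fluorescence with per-spot signal-to-noise over triplicate slides.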 Conditions: fibrinogen-A647 binding fluorescence, higher = more signal.
Assay [15] has as its target Follistatin (Homo sapiens) (UniProt P19883). Kind of assay: follistatin binders on small-molecule microarrays, primary screen, biochemical, small-molecule microarray, 635/667 nm fluorescence (AID 1132). Conditions: FST binding, 635 nm fluorescence, higher = more signal.
Assay [16] concerns the target Fibroblast growth factor 2 (Homo sapiens) (UniProt P09038). Nature of the assay: FGF2 binders on small-molecule microarrays, primary screen, biochemical, small-molecule microarray, 635/667 nm fluorescence (AID 1133). Conditions: small-molecule microarray binding, FGF2, fluorescence 635/667; higher = more signal.
A short description of assay [17]: mitochondrial membrane potential change in A549 cells, profiling panel, cell-based, JC-1 fluorescence, basal, 24 h, 100 nL (AID 1138).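 Note: A549 lung adenocarcinoma cells under basal conditions with no added stimulus; test concentration not given here.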 Conditions: higher = more signal.
Assay [18] relates to Lefty1. Kind of assay: Lefty1 binders on small-molecule microarrays, primary screen, biochemical, small-molecule microarray, 635/667 nm fluorescence (AID 1139). Conditions: small-molecule microarray binding, fluorescence 635/667; higher = more signal.
Assay [19] relates to wheat germ agglutinin (Triticum aestivum), Alexa647-labelled. Nature of the assay: wheat germ agglutinin binders on compound microarrays, profiling panel, artefact control for SMM control-protein annotation, biochemical, small-molecule microarray, 635/667 nm fluorescence (AID 1140).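 Note: score merges 667 nm feature emission with signal to noise over triplicate slides.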 The note with it: WGA-A647 binding, 635 nm fluorescence, higher = more signal.
For assay [20], the target named is Luciferin 4-monooxygenase (Photinus pyralis) (UniProt P08659). Kind of assay: firefly luciferase enzyme inhibitors, primary screen, biochemical, luminescence, purified enzyme, 2006 set (AID 1141).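 Note: cell-free assay with purified firefly luciferase at 100 ng per well in PBS; test concentration not given here.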 Conditions: SteadyGlo luminescence, 30 min, higher = more signal, called active from +8 up or from −8 down.

The source made the active and inactive calls.

Sequence of Concanavalin-A (Canavalia ensiformis) (P02866 whole entry, looked up): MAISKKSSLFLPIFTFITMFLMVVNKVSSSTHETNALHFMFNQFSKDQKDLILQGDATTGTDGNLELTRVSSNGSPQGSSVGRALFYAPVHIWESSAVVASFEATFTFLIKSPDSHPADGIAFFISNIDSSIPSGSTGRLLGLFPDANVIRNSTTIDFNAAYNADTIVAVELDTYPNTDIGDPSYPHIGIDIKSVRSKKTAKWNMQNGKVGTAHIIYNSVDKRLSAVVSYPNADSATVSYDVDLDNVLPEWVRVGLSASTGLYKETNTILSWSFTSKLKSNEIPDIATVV
Sequence of Luciferin 4-monooxygenase (Photinus pyralis) (P08659 whole entry, looked up): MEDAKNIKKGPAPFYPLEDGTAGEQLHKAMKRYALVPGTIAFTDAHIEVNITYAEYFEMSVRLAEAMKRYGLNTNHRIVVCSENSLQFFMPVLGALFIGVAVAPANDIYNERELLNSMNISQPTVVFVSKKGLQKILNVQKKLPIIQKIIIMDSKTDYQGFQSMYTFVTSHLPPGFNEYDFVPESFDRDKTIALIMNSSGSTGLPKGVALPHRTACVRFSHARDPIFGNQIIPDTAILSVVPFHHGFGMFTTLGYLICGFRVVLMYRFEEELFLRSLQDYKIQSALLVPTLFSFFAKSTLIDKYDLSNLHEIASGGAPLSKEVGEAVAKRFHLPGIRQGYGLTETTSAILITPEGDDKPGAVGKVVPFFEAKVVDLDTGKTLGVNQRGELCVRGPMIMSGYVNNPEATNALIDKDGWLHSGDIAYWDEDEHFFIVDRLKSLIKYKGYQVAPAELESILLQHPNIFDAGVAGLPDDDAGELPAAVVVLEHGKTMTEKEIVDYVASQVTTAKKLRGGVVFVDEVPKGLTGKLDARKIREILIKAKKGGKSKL
Sequence of Focal adhesion kinase 1 (Homo sapiens) (Q05397 whole entry, looked up): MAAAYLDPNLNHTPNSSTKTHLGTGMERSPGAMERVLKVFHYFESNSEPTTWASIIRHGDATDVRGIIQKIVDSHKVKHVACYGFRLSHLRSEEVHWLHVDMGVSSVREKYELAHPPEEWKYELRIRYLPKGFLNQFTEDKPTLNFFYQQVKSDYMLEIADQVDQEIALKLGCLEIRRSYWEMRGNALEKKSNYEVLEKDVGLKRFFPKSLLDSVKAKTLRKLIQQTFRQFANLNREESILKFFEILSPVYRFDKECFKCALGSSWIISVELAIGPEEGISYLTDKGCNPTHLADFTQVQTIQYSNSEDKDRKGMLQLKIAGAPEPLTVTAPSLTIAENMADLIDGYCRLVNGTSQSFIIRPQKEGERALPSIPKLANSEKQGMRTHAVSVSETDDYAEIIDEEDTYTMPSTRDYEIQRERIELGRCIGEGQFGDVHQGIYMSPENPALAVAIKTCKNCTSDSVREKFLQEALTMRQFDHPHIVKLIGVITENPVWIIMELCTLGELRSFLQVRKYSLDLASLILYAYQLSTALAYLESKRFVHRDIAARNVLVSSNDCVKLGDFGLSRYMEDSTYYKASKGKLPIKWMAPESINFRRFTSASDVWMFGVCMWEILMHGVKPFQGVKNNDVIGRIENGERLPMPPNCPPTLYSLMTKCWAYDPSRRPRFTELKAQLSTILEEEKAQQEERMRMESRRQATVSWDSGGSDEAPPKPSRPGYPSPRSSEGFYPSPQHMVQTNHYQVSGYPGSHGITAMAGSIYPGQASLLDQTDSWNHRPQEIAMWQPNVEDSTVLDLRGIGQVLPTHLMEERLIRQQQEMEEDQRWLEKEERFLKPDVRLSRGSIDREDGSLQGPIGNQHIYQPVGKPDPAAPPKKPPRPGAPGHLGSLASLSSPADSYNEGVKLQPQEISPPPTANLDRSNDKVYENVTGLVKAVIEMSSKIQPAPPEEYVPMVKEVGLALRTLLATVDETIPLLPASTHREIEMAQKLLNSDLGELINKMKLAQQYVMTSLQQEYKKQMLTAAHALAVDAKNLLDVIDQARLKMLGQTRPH
Sequence of Fibroblast growth factor 2 (Homo sapiens) (P09038 whole entry, looked up): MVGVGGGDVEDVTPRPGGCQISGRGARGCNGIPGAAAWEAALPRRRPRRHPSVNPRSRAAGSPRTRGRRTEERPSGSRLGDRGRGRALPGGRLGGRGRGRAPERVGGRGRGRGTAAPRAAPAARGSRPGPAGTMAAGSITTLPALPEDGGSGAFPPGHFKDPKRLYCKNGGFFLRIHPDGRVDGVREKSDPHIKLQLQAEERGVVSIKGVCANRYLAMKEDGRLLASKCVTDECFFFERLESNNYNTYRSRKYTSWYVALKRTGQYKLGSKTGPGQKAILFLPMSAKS
Sequence of Albumin (Bos taurus) (P02769 whole entry, looked up): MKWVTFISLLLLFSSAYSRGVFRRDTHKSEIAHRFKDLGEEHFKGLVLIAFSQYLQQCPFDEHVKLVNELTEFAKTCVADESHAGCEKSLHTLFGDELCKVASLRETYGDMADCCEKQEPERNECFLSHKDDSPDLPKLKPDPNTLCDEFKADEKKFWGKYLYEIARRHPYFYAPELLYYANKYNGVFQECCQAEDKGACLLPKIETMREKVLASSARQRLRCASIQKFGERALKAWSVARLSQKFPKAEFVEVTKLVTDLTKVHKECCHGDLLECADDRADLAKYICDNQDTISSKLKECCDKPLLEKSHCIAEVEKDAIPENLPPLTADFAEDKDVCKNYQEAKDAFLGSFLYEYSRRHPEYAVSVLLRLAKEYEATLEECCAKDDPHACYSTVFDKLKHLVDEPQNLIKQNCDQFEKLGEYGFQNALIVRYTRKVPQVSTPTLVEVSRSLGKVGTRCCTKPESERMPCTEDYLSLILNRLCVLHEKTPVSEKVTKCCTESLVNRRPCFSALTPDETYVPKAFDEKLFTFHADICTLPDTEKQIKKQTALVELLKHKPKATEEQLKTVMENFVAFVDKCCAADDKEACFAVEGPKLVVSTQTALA
Sequence of Follistatin (Homo sapiens) (P19883 whole entry, looked up): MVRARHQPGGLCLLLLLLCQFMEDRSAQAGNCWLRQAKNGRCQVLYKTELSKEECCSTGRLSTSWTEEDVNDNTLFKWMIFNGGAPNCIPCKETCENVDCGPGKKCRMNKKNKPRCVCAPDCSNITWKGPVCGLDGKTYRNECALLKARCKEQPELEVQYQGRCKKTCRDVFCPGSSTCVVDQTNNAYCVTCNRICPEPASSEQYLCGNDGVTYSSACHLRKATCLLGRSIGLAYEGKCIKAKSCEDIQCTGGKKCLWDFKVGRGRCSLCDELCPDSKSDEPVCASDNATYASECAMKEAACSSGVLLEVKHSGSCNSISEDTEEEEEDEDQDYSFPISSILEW

In the case of `OCCCC1=CC(c2cccs2)N(Cc2cc3c(cc2Br)OCO3)CC1` (stereo not given), the composite z-score was 0.252 in assay [1]; -0.0044 in assay [3]; -0.147 in [4]; 0.509 in assay [5]; 0.713 in assay [6]; 0.242 in assay [7]. Further, the composite z-score was 0.242 in assay [8]; -0.0561 in assay [9]; 0.795 in [10]; 0.992 in assay [11]; 0.213 in [12]; 0.585 in [13]. Further, the composite z-score in assay [14] stood at 0.772; in assay [15], 0.333; in assay [16], 0.076; in assay [18] it was 0.433; in assay [19], 0.929. In addition, the composite Z-score in [2] is 0.027 (inactive). Also, the z-score in [17] was 1.39; in assay [20], -0.0407 (inactive).

On to `CN1C(=O)C2C=CC(C(O)C#Cc3ccccc3)N(N3CCCCC3)C2C1=O` (stereo not given), for which the composite z-score is 0.268 in assay [1]; 1.15 in [3]; 0.519 in [4]; 0.798 in assay [5]; 0.19 in [6]; 1.3 in [7]. The composite z-score in assay [8] is -0.156; in assay [9], 0.111; in assay [10], 0.82; in assay [11], 2.14; in [12] it was 0.392; in assay [13] it was -0.381. In addition, the composite z-score is 0.933 in assay [14]; 0.718 in assay [15]; 0.756 in assay [16]; -0.418 in assay [18]; 1.3 in assay [19]. The composite Z-score in [2] is 1.04 (inactive). For the same molecule, the z-score in assay [17] is 0.534; in [20] it was -1.69 (inactive).

For the molecule `C=C(COC)/C(=C/C[C@@H](OC(=O)c1ccncc1)c1ccc(CO)o1)c1cc(C(=O)OC)ccc1OC`, the composite z-score in assay [1] is 0.0436; in assay [3], 0.0979; in [4], -0.104; in assay [5], 0.482; in assay [6] it was 0.641; in assay [7], 1.46. The composite z-score came to 1.31 in [8]; 1.1 in [9]; 1.14 in assay [10]; 0.68 in assay [11]; 1.24 in [12]; 0.987 in [13]. Besides, the composite z-score in assay [14] came to 0.933; in assay [15] it was 1.46; in assay [16], 1.92; in assay [18], 1.64; in [19] it was 0.707. Also, the composite Z-score in [2] is -0.0882 (inactive). Moreover, the z-score in [17] was 0.526; in assay [20], -1.83 (inactive).

As to `C=C(CCCC)/C(=C/C[C@H](OC(=O)c1ccncc1)c1ccccc1OCCO)c1cnc2ccccc2c1`, the composite z-score in assay [1] was 0.0803; in assay [3], 0.0259; in assay [4], -0.182; in assay [5], 0.862; in assay [6], 1.25; in assay [7] it was 0.406. Besides, the composite z-score in assay [8] turned out to be 1.16; in [9], 0.66; in assay [10] it was 1.14; in [11], 0.997; in assay [12], 1.08; in assay [13] it was 0.166. Further, the composite z-score in assay [14] turned out to be 0.47; in assay [15], 1.27; in assay [16], 0.912; in assay [18] it was 1.14; in [19], 1.14. Besides, the composite Z-score in [2] is -0.153 (inactive). The z-score was 0.957 in [17] and -0.372 (inactive) in [20].

Take `C=C(CCCC)/C(=C/C[C@H](OC(C)=O)c1ccccc1OCCO)c1cc(C(=O)OC)ccc1OC`: the composite z-score in assay [1] was 0.0908; in assay [3] it was -0.141; in assay [4], -0.117; in [5] it was 0.767; in [6] it was 0.0095; in [7], 0.095. Also, the composite z-score is 0.287 in assay [8]; -0.193 in [9]; -0.701 in assay [10]; -0.33 in assay [11]; 0.0376 in assay [12]; -0.0155 in assay [13]. The composite z-score in assay [14] was -0.438; in assay [15], 0.0341; in assay [16], -0.196; in assay [18], 0.0742; in [19], -0.4. Further, the composite Z-score in [2] was 0.0578 (inactive). Further, the figures for the z-score in [17] and in assay [20] were 1.39 and -0.687 (inactive), respectively.
